# Reference: the supplement of paper PMC6522484
# ± gives the standard deviation of the averaged measurements.
# How the values were obtained:
# [1] = test system: DLD1; assay: cell viability (CellTiter-Glo) relative to plate median (fraction of plate median); higher = more viable cells; details: 5 µM; treatment time 24 h; reporter: 7TFP
# Summary of the method: (§1)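 On parallel plates, a Tecan F500 reader recorded either firefly luciferase or CellTiterGlo luminescence. The plates held colorectal cancer cells stably transduced with lentiviral TCF/Wnt firefly luciferase reporters (7TFP or TCF4/Wnt), seeded in 384-well format and treated 24 h later with library compounds at a final 5 µM for 24 h. Per-well signals were normalised to the plate median (webcellHTS2, additive, no log transformation), and two independent replicates were averaged.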
# [2] = test system: HCT116; assay: as above; details: 5 µM; treatment time 24 h; reporter: TCF4/Wnt
# Summary of the method: as §1
# [3] = test system: SW480; assay: as above; details: 5 µM; treatment time 24 h; reporter: 7TFP
# Summary of the method: as §1
# [4] = test system: DLD1; assay: TCF/Wnt firefly luciferase reporter signal relative to plate median (fraction of plate median); higher = higher Wnt reporter signal; details: 5 µM; treatment time 24 h; reporter: 7TFP
# Summary of the method: as §1
# [5] = test system: SW480; assay: as above; details: 5 µM; treatment time 24 h; reporter: 7TFP
# Summary of the method: as §1
Structure (SMILES),cell viability [1],cell viability [2],cell viability [3],TCF/Wnt firefly luciferase reporter signal [4],TCF/Wnt firefly luciferase reporter signal [5]
COc1ccc(C(=O)O[C@H]2CC[C@@]3(C)[C@@H]4CC[C@H]5[C@]6(O)C[C@H](O)[C@@]7(O)[C@@H](CN8C[C@@H](C)CC[C@H]8[C@@]7(C)O)[C@]6(O)C[C@@]53O[C@]24O)cc1OC,0.98 ± 0.043,0.942 ± 0.083,1.02 ± 0.099,1.03 ± 0.14,1.05 ± 0.087
CSc1nc(NC(C)C)nc(NC(C)C)n1,0.9725 ± 0.0035,0.92 ± 0.11,1 ± 0.014,1.06,1.07 ± 0.014
CC(=O)O[C@H]1C[C@@H](OC(C)=O)C(C)(C)C2C[C@@H](OC(C)=O)[C@]3(C)C(CC[C@@]4(C)[C@H](c5ccoc5)C(=O)[C@H]5O[C@]543)[C@]21C (stereo not given in full),0.99 ± 0.014,1.06 ± 0.19,1.02 ± 0.035,1.2 ± 0.057,1.09 ± 0.078
NCCc1c[nH]c2ccccc12,0.991 ± 0.041,1.03 ± 0.16,0.952 ± 0.061,0.988 ± 0.045,1.03 ± 0.021
CCC(C)C(=O)OC1CC2(C)C(c3ccoc3)OC(=O)CC23OC2(C)OC34C(OC(=O)C(C)C)C3(O)C(OC(=O)C5(C)OC5C)C5(C)CC3(O)C(C)(C5CC(=O)OC)C14O2 (stereo not given),1.09 ± 0.071,1.12 ± 0.11,1.08 ± 0.014,1.045 ± 0.0071,1.13 ± 0.014
c1cncc([C@@H]2CCCCN2)c1,0.993 ± 0.011,0.952 ± 0.17,0.9635 ± 0.0078,0.971 ± 0.11,0.927 ± 0.044
CN[C@@H]1[C@@H](O)[C@@H](O[C@@H]2[C@@H](O)[C@H](O[C@H]3O[C@H]([C@@H](C)O)[C@@H](O)[C@H](O)[C@H]3N)[C@@H](N)C[C@H]2N)OC[C@]1(C)O,1.075 ± 0.0071,1.04 ± 0.035,1.08 ± 0.071,0.964 ± 0.12,1.08 ± 0.085
CCC12C=CCN3CC[C@@]4(c5ccc(OC)cc5N(C)[C@H]4[C@@](O)(C(=O)OC)[C@@H]1OC(C)=O)[C@@H]32 (stereo not given in full),0.975 ± 0.035,0.953 ± 0.025,0.9915 ± 0.0021,0.857 ± 0.042,0.821 ± 0.021
"CC(=O)C1CCC2C3CCC4C[C@H](O)CCC4(C)C3C[C@H](O)C12C (stereo partly drawn) [DIHYDROXY (3alpha,12alpha)PREGNAN-20-ONE]",1.01 ± 0.042,1.12 ± 0.13,1.1 ± 0.064,0.9925 ± 0.0064,0.9855 ± 0.0021
Cc1ncc(CNC(=O)N(CCCl)N=O)c(N)n1,1.02 ± 0.021,0.98 ± 0.0071,1.025 ± 0.0071,1.01 ± 0.03,0.987 ± 0.019
Oc1ccc2c3c1O[C@H]1[C@@H](O)CC[C@@]4(O)[C@@H](C2)N(CC2CCC2)CC[C@]314,1 ± 0.067,1 ± 0.014,0.942 ± 0.082,0.979 ± 0.03,1.06 ± 0.064
COc1cc2ccc(=O)oc2c2ccoc12,0.932 ± 0.077,1.01 ± 0.02,0.9355 ± 0.0035,0.968 ± 0.17,0.996 ± 0.063
CC(C)Nc1nc(Cl)nc(NC(C)C)n1,1.02 ± 0.049,0.952 ± 0.0014,0.949 ± 0.025,0.973 ± 0.038,0.944 ± 0.018
C[C@@H]1C[C@H](O)[C@@]2(O)[C@]13CC(=O)OC[C@@]2(C)[C@@](C)(O)C(=O)C3,1.115 ± 0.0071,1.03 ± 0.068,1.04 ± 0.021,1.05 ± 0.071,1.03 ± 0.054
N.N.[Cl][Pt][Cl],1.1 ± 0.11,1.07 ± 0.014,1.02 ± 0.014,0.939 ± 0.016,0.954 ± 0.08
CCC(C)C(=O)c1c(O)c(C)c2oc3c(C)c(O)c(C(=O)C(C)CC)c(O)c3c2c1O (stereo not given),0.997 ± 0.033,0.95 ± 0.11,0.998 ± 0.045,0.9565 ± 0.0035,0.9575 ± 0.0092
CN(C)C(=O)Oc1cc(OC(=O)N(C)C)cc(C(O)CNC(C)(C)C)c1 (stereo not given),0.986 ± 0.021,1 ± 0.024,0.961 ± 0.044,0.911 ± 0.11,1.045 ± 0.0071
C[C@]12CC[C@H]3[C@@H](CCC4=CC(=O)CC[C@@]43C)[C@@H]1CC[C@@H]2O,1.03 ± 0.021,1.15 ± 0.17,1.045 ± 0.0071,0.967 ± 0.061,1.04 ± 0.092
COC(=O)NC(=S)Nc1ccccc1NC(=S)NC(=O)OC,0.944 ± 0.071,0.966 ± 0.09,0.973 ± 0.0071,1.17 ± 0.042,1.02 ± 0.31
CCCC(C)C1(CC)C(=O)NC(=S)NC1=O (stereo not given),1.005 ± 0.0071,1.03 ± 0.11,1.02 ± 0.035,1.16 ± 0.15,0.974 ± 0.065
CC1=NCCc2c1[nH]c1cc(O)ccc21,0.971 ± 0.069,1.01 ± 0.11,1.02 ± 0.014,1.02 ± 0.17,0.988 ± 0.031
CNC(=O)Oc1ccccc1OC(C)C,0.98 ± 0.0071,0.983 ± 0.0042,0.986 ± 0.014,0.913 ± 0.19,1.01 ± 0.016
CC[C@@H](C(=O)[C@@H](C)[C@@H](O)[C@H](C)[C@@H]1O[C@@H]([C@@H](CC)C(=O)O)CC[C@@H]1C)[C@H]1O[C@]2(C=C[C@@H](O)[C@]3(CC[C@@](C)([C@H]4CC[C@](O)(CC)[C@H](C)O4)O3)O2)[C@H](C)C[C@@H]1C,0.948 ± 0.14,0.978 ± 0.073,1.07 ± 0.05,0.783 ± 0.11,0.897 ± 0.089
C=CCc1cc(OC)c2c(c1OC)OCO2,0.962 ± 0.15,0.864 ± 0.057,0.994 ± 0.023,0.876 ± 0.099,0.976 ± 0.033
c1ccc2c(c1)[nH]c1cnccc12,0.956 ± 0.041,1.01 ± 0.021,0.9715 ± 0.005,0.892 ± 0.19,0.879 ± 0.065
